Source: PubChem BioAssay (NCI)
“And” between values parts separate entries of the source, which are not always exact repeats. Equal entries are not always repeated. Compounds without any hit were thinned out: in the full panel of roughly 83,000, 20% have a hit.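 Single-dose data. Exposure time 48 hours. Values below 10 considered active.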 The source made the active and inactive calls.

Tested on: MDA-MB-468 breast
Assay: NCI-60 one-dose screen, 48 h (100 = growth as untreated, 0 = no growth, -100 = all killed)
Settings: 10 µM unless noted

| Structure (SMILES) | growth |
| --- | --- |
| O=C(NNc1nc2cc(F)ccc2n2cccc12)c1ccncn1 | -15.2% (active) |
| CCN(CC)c1ccc2c(c1)Oc1nc(N)c(C#N)c(N)c1C2Sc1ccc(F)cc1 (stereo not given) | -70.1% (active) |
| CN1C(=O)/C(=C/c2ccc(C(=O)Nc3ncc(Cc4cccc(Cl)c4)s3)cc2)SC1=S | 37.7% (inactive) |
| Cc1c(NC(=O)OC[C@@H]2COCCN2)cn2ncnc(Nc3ccc4c(cnn4Cc4cccc(F)c4)c3)c12 | -53.7% (active) |
| FC(F)(F)Oc1ccc2c(c1)C[C@H]1C[C@@H](c3ccoc3)N2O1 | 118% (inactive) |
| COc1cc2cc(Oc3ccc(NC(=O)Nc4cc(C(F)(F)F)cc(C(F)(F)F)c4)cc3)c(C)nc2cc1OCCN1CCOCC1 | -12% (active) |
| C#C[C@]1(O)CC[C@H]2[C@@H]3CC=C4c5sc(C6CC6)nc5CC[C@]4(C)[C@H]3CC[C@@]21C | 68.4% (inactive) |
| O=C(CCl)Oc1ccc([N+](=O)[O-])cc1 | 112% (inactive) |
| C[C@H]1OC(=O)/C=C/[C@@H](O)[C@@H](O)CCCCCCCC[C@@H]1O | 97.2% (inactive) |
| COc1cc(F)c(-c2nc3c(C)cccc3n2Cc2c(F)cccc2F)c(F)c1 | 65.5% (inactive) |
| CN(C)c1ccc(N=C2C=CC(=O)c3ccccc32)cc1 | 65.6% (inactive) |
| C[C@@H]1O[C@@H](O[C@H]2[C@@H](OC(=O)[C@]34CCC(C)(C)C[C@H]3C3=CC[C@@H]5[C@@]6(C)C[C@H](O)[C@H](O[C@@H]7O[C@H](CO)[C@@H](O)[C@H](O)[C@H]7O)[C@@](C)(CO)[C@@H]6CC[C@@]5(C)[C@]3(C)C[C@H]4O)OC[C@@H](O)[C@@H]2O)[C@H](O)[C@H](O[C@@H]2OC[C@@H](O)[C@H](O[C@@H]3OC[C@](O)(CO)[C@H]3O[C@@H]3OC[C@@H](O)[C@H](O)[C@H]3O)[C@H]2O)[C@H]1O[C@@H]1OC[C@](O)(CO)[C@H]1O | -24.2% (active) |
| O=C(O)Cc1cc(=O)[nH]n(-c2ccccc2)c1=O | 102% (inactive) |
| COc1ccc(C2=CC(c3cc(OC)c(OC)c(OC)c3)NC(=O)N2)cc1OC (stereo not given) | -12.6% (active) |
| CC(C)(C)n1cc(-c2ccnc(NCCCNS(=O)(=O)c3ccccc3)c2)c(-c2ccccc2)n1 | 25.1% (inactive) |
| CN(C)CCOC1(Cc2ccc(Cl)cc2Cl)CCC(C(C)(C)C)CC1 (stereo not given) | -77.6% (active) and -87.3% (active) |
| Cc1cc(NS(=O)(=O)c2ccc(NC(=O)CSc3nc4ccccc4c(=O)n3-c3ccccc3)cc2)no1 | 91% (inactive) |
| CC(C)(C)[Si](C)(C)OC1[C@@H](COC(=O)NC(=O)CCl)O[C@@H](n2cnc3c(N)ncnc32)[C@H]1O[Si](C)(C)C(C)(C)C (stereo not given in full) | 65% (inactive) |
| CSc1nc2c(c(=O)[nH]1)C1(C(=O)Nc3ccccc31)c1c(nc(SC)[nH]c1=O)N2 | 93.1% (inactive) |
| CC(=O)c1ccc(NS(=O)(=O)c2cccc(C(=O)Nc3ccc(Br)cc3)c2)cc1 | 15.3% [25 µM] (inactive) |

| Structure (SMILES) | growth |
| --- | --- |
| O=S(=O)(Oc1ccc(-c2cn3ccoc3n2)cc1)C1CCCCC1 | 92.3% (inactive) |
| CCOC(=O)c1c(C)nc(C)c(C(=O)OCC)c1-c1cccnc1 | 94.8% (inactive) |
| CC(C)C[C@@H](NC(=O)[C@@H](Cc1ccccc1)NC(=O)c1cnccn1)B1O[C@H]2[C@H](O)[C@@H](C(=O)NCCCC[C@@H]3NC(=O)[C@@H](Cc4ccccc4)NC(=O)[C@H](CC(=O)O)NC(=O)CNC(=O)[C@H](CCCN=C(N)N)NC3=O)O[C@@H](CN)[C@H]2O1 | -45.5% (active) |
| COc1ccc(C2=NN(C(=O)c3cc(OC)c(OC)c(OC)c3)C(c3ccc(N(C)C)cc3)C2)cc1 (stereo not given) | 22.7% (inactive) |
| CC(c1ccccc1)N(C)C (stereo not given) | 86% (inactive) |
| Clc1ccc2[nH]c3c(NCCCN4CCOCC4)ncnc3c2c1 | 33.7% (inactive) |
| COc1cccc(COC(=O)Nc2ccccc2)c1OC | 93.3% (inactive) |
| COc1ccc(-c2nn(-c3cccc(NC(=O)Nc4cccc(C(F)(F)F)c4)c3)cc2-c2ccncc2)cc1Cl | 27.5% (inactive) |
| O=c1oc2ccc(Br)cc2c(=O)n1-c1ccc(Cl)cc1F | -1.24% (active) |
| Cc1ccc(S(=O)(=O)Nc2cccc(Cn3c(=O)[nH]c4ccc(Oc5ncccn5)cc4c3=O)c2)cc1 | 39.6% (inactive) |
| C=C1C(=O)O[C@@H]2C[C@@H](C)[C@H](OC)CC(=O)[C@](C)(OC(C)=O)C[C@H](OC(=O)/C(C)=C\C)[C@@H]12 | 54.5% (inactive) |
| COc1ccc(-c2nc3sc(-c4ccccc4)cn3n2)cc1 | 18.7% (inactive) |
| CC(=O)Nc1ccc(C)c(Nc2cc(-c3ccc(-n4cccn4)cc3)[nH]n2)c1 | 20% (inactive) |
| CC(C)c1ccc(NC(=O)Nc2ccc(NC(=O)CCCC(=O)NOCc3ccccc3)cc2)cc1 | 85% (inactive) |
| O[C@@H]1CCO[C@H](c2ccc3ccccc3c2)C1 | 107% (inactive) |
| O=C1Nc2ccc(Cl)cc2/C1=N/N=C/c1c[nH]c2ccccc12 | 98.7% (inactive) |
| Cc1nc2ccc(C(=O)NCc3cc(C(=O)O)c(C)o3)cc2nc1C | 98.7% (inactive) |
| CCc1cccc2c3c(sc12)C(c1ccc(F)cc1)C(C#N)=C(/N=C/c1ccc(Cl)cc1)O3 (stereo not given) | 31% (inactive) |
| CC(=O)C1C(=O)C(=O)N(c2ccc(Cl)c(Cl)c2)C1=O (stereo not given) | 115% (inactive) |
| CC(=O)O[C@H]1[C@H](CC#CC#CC[C@@H]2C[C@]3(C)[C@H]4CC=C5[C@H]6[C@@H](C)[C@H](C)CC[C@]6(C(=O)NCCN(CCN)CCN)CC[C@@]5(C)[C@]4(C)CC[C@H]3C(C)(C)[C@H]2OC(C)=O)C[C@]2(C)[C@H]3CC=C4[C@H]5[C@@H](C)[C@H](C)CC[C@]5(C(=O)NCCN(CCN)CCN)CC[C@@]4(C)[C@]3(C)CC[C@H]2C1(C)C | 1.36% (active) |
